Our source for the Potency values is PubChem BioAssay (NCATS).

SMILES strings stand for the structures. Inconclusive results are not listed. Entries that show only a call come without a potency. Active and inactive are the calls of the source. The call rests on the fitted dose curve; in most records, active means well fitted inhibition curve with a large enough effect; inconclusive means small, poorly fitted or top-dose-only effect; inactive means no such curve, though single readings can be large or run the other way.

The first assay deals with Retinaldehyde dehydrogenase 3 (Homo sapiens) (UniProt P47895). Nature of the assay: qHTS for Inhibitors of the Aldehyde Dehydrogenase Family (ALDH1A3) Validation screen (AID 2061312). Further: nearly all actives have a fitted effect of over 45% in size. The settings on record: ALDH1A3 enzyme inhibition qHTS validation, fluorescence; series mostly up to 84.7 µM. (In general: qHTS replaces the single test concentration by a dilution series.)
Take `FC(F)(F)c1cc(C(F)(F)F)c2ccc3nc(-c4nnco4)cn3c2n1`: the Potency result is “inactive”.
The same measure, in the same setting: in the case of `CCOC(=O)N1CCC(NCCNC(=O)c2ccccc2C)CC1` it was “inactive”.
The same measure, in the same setting: with `Cc1nc2ccccc2c(-c2ccc3c4c(ccnc24)CCO3)c1[C@H](OC(C)(C)C)C(=O)O` the entry was “inactive”; with `Cc1ccc(CCCO)c(NCc2ccc3nc(NCCCN4CCOCC4)n(Cc4nc(C)ccc4O)c3c2)c1`, “inactive”.
Take `CN(C)c1ccnc2sc3c(=O)n(N4CCCCCC4)cnc3c12`: the Potency entry was “inactive”.
Turning to `O=C(c1c2ccccc2cc2ccccc12)N1CCC(N2CCC[C@@H](C(=O)N3CCOCC3)C2)CC1`, the Potency result is “inactive”.
Regarding `O=C(NCCN1CCC(n2c(=O)[nH]c3ccccc32)CC1)c1cc2cc(F)ccc2[nH]1`, the Potency entry was “inactive”.
Consider `CC(C)(C)C1CCN(C(=O)n2ncc(C(O)(c3ccccc3)c3ccccc3)n2)CC1`, for which the Potency entry is “inactive”.
Regarding `Cn1c2ccc(F)cc2c2c(C(=O)N3CCCC3)cn(-c3ccccc3)c(=O)c21`, the Potency entry was “inactive”.
In the case of `CC(=O)O[C@]1(C(C)=O)CC[C@H]2[C@@H]3CCC4=CC(=O)CCC4=C3[C@@H](c3ccc(N(C)C)cc3)C[C@@]21C`, the Potency result was “inactive”.
Regarding `COc1ccc(-c2cnc3ccc(NCc4ccc(S(N)(=O)=O)cc4)nn23)cc1OC`, the Potency result is “inactive”.
On the same count and under the same terms, with `O=C(Nc1ccc(S(=O)(=O)Nc2ccccc2Cl)c(Cl)c1)c1ccccn1` the entry was “inactive”.
For the molecule `Cn1c(CO)c(-c2ccccc2)c2cc([N+](=O)[O-])ccc21`, the Potency result was “inactive”.
Still for that read-out and setting: with `Cc1cc(N2CCN([C@@H]3CN[C@H](C(=O)N4CCSC4)C3)CC2)n(-c2ccccc2)n1` the entry was “inactive”; with `O=C(O)c1cc(-c2ccccc2)nc2ccccc12`, “inactive”.
For the molecule `O=C(Nc1ccc2[nH]c(=O)oc2c1)C(=O)N1CCC(Cc2ccc(F)cc2)CC1`, the Potency result was “inactive”.
Regarding `O=C(NCCN1CCOCC1)c1cc2c(Oc3ccc(NC(=O)C4(C(=O)Nc5ccc(F)cc5)CC4)cc3)ccnc2[nH]1`, the Potency result is “inactive”.
Same read-out and setting: in the case of `COc1cc(NC(=O)c2cc(C3CC3)on2)c(OC)cc1Cl` it was “inactive”; in that of `O=C(NCCCc1ccccc1)C1CCC(CNS(=O)(=O)c2cccc3nsnc23)CC1` (stereo not given), “inactive”; in that of `O=S(=O)(Nc1cc(Cl)c(Oc2cnc3ccccc3c2)c(Cl)c1)c1ccc(Cl)cc1Cl`, “inactive”.
For `CC(C)(C)c1ccc(S(=O)(=O)NCc2ccc(C(=O)Nc3cccnc3)cc2)cc1`, the Potency entry was “inactive”.
On to `Cn1ncnc1COc1nn2c(-c3cc(F)ccc3F)nnc2cc1C(C)(C)C`, for which the Potency result is “inactive”.
Take `Cc1ccccc1CN1CCn2c1nc1c(c2=O)CN(Cc2ccccc2)CC1`: the Potency entry is “inactive”.
Turning to `CCCCCCOC(=O)/N=C(\N)c1ccc(NCc2nc3cc(C(=O)N(CCC(=O)OCC)c4ccccn4)ccc3n2C)cc1`, the Potency result was “inactive”.
On to `C[C@@H](NC(=O)c1cc(C(=O)N[C@@H](Cc2ccccc2)[C@H](O)CNC2CC2)cc(N(C)S(C)(=O)=O)c1)c1ccccc1`, for which the Potency entry is “inactive”.

Another assay shares this target. Nature of the assay: qHTS for Inhibitors of the Aldehyde Dehydrogenase Family (ALDH1A3) Primary screen (AID 2061315). The note with it: ALDH inhibition qHTS; series mostly up to 56 µM.
Consider `CCOC(=O)Nc1cc(-c2ccc(C)c(NS(C)(=O)=O)c2)nn2c(C)nnc12`, for which the Potency result was “inactive”.
`CSc1ccc(C(=O)N[C@@H]2CCCC[C@@H]2NC(=O)CNC(=O)c2cc(C(F)(F)F)ccc2NC(=O)NC(C)C)cc1`: the Potency result was “inactive”.
The same measure, in the same setting: with `CC(C)c1ccc(NC(=O)Cn2cnc3c2c(=O)n(C)c(=O)n3C)cc1` the entry was “inactive”; with `CC(c1ncncc1F)C(O)(Cn1cncn1)c1ccc(F)cc1F` (stereo not given), “inactive”.
On the same count and under the same terms, with `CC(=O)SCC(=O)c1ccc(NS(=O)(=O)c2ccc(OCCCN(C)C)cc2)nc1` the entry was “inactive”; with `CC(C)(F)C[C@@H](N[C@@H](c1ccc(-c2ccc(S(C)(=O)=O)cc2)cc1)C(F)(F)F)C(=O)NC1(C#N)CC1`, “inactive”.
As to `O=C(O)c1ccccc1NC(=O)N1CCC(c2ccccc2C(F)(F)F)CC1`, the Potency entry was “inactive”.
As to `CCCCOc1ccc(-c2cncc(C(=O)NCc3cccnc3N3CCOCC3)c2)cc1Cl`, the Potency entry was “inactive”.
Take `CCCCS(=O)(=O)NC(Cc1ccc(OCCCCC2CCNCC2)cc1)C(=O)O` (stereo not given): the Potency entry was “inactive”.
Still for that read-out and setting: with `O=C(NCCCn1ccnc1)c1cc(-c2ccco2)on1` the entry was “inactive”; with `CN1CCN(Cc2ccc(NC(=O)Cc3ccc(Oc4cc(NC(=O)C5CC5)ncn4)cc3)cc2C(F)(F)F)CC1`, “inactive”.
Take `c1ccc(CN(CC2=NCCN2)c2ccccc2)cc1`: the Potency result was “inactive”.
Regarding `COc1cc(C(=O)NCC2(N(C)C)CCCC2)cc(OC)c1OCc1ccccc1`, the Potency entry was “inactive”.
Take `CCC(C)c1ccc(NC(=O)Cn2cnc3c2c(=O)n(C)c(=O)n3C)cc1` (stereo not given): the Potency result was “inactive”.
In the case of `O=C(Nc1ccc(N2CCC(C(=O)N3CCOCC3)CC2)cc1)c1cnc(Oc2ccccc2)nc1`, the Potency result was “inactive”.
As to `FC(F)(F)c1cc(C(F)(F)F)c2ccc3nc(-c4nnco4)cn3c2n1`, the Potency entry was “inactive”.
As for `CCOC(=O)N1CCC(NCCNC(=O)c2ccccc2C)CC1`, the Potency entry is “inactive”.
For `Cc1nc2ccccc2c(-c2ccc3c4c(ccnc24)CCO3)c1[C@H](OC(C)(C)C)C(=O)O`, the Potency entry was “inactive”.
Regarding `Cc1ccc(CCCO)c(NCc2ccc3nc(NCCCN4CCOCC4)n(Cc4nc(C)ccc4O)c3c2)c1`, the Potency entry is “inactive”.
As to `CN(C)c1ccnc2sc3c(=O)n(N4CCCCCC4)cnc3c12`, the Potency entry is “inactive”.
Consider `O=C(c1c2ccccc2cc2ccccc12)N1CCC(N2CCC[C@@H](C(=O)N3CCOCC3)C2)CC1`, for which the Potency entry is “inactive”.
Take `O=C(NCCN1CCC(n2c(=O)[nH]c3ccccc32)CC1)c1cc2cc(F)ccc2[nH]1`: the Potency entry is “inactive”.
For `CC(C)(C)C1CCN(C(=O)n2ncc(C(O)(c3ccccc3)c3ccccc3)n2)CC1`, the Potency entry was “inactive”.
On the same count and under the same terms, in the case of `Cn1c2ccc(F)cc2c2c(C(=O)N3CCCC3)cn(-c3ccccc3)c(=O)c21` it was “inactive”.
On to `CC(=O)O[C@]1(C(C)=O)CC[C@H]2[C@@H]3CCC4=CC(=O)CCC4=C3[C@@H](c3ccc(N(C)C)cc3)C[C@@]21C`, for which the Potency entry is “inactive”.
For the molecule `COc1ccc(-c2cnc3ccc(NCc4ccc(S(N)(=O)=O)cc4)nn23)cc1OC`, the Potency result was “inactive”.
For `O=C(Nc1ccc(S(=O)(=O)Nc2ccccc2Cl)c(Cl)c1)c1ccccn1`, the Potency result is “inactive”.
With `Cn1c(CO)c(-c2ccccc2)c2cc([N+](=O)[O-])ccc21`, the Potency entry is “inactive”.
For `Cc1cc(N2CCN([C@@H]3CN[C@H](C(=O)N4CCSC4)C3)CC2)n(-c2ccccc2)n1`, the Potency result is “inactive”.
In the case of `O=C(O)c1cc(-c2ccccc2)nc2ccccc12`, the Potency entry is “inactive”.
With `O=C(Nc1ccc2[nH]c(=O)oc2c1)C(=O)N1CCC(Cc2ccc(F)cc2)CC1`, the Potency result is “inactive”.
The same measure, in the same setting: with `O=C(NCCN1CCOCC1)c1cc2c(Oc3ccc(NC(=O)C4(C(=O)Nc5ccc(F)cc5)CC4)cc3)ccnc2[nH]1` the entry was “inactive”.
In the case of `COc1cc(NC(=O)c2cc(C3CC3)on2)c(OC)cc1Cl`, the Potency result is “inactive”.
As to `O=C(NCCCc1ccccc1)C1CCC(CNS(=O)(=O)c2cccc3nsnc23)CC1` (stereo not given), the Potency entry was “inactive”.
For `O=S(=O)(Nc1cc(Cl)c(Oc2cnc3ccccc3c2)c(Cl)c1)c1ccc(Cl)cc1Cl`, the Potency entry is “inactive”.
Take `CC(C)(C)c1ccc(S(=O)(=O)NCc2ccc(C(=O)Nc3cccnc3)cc2)cc1`: the Potency entry was “inactive”.
As for `Cn1ncnc1COc1nn2c(-c3cc(F)ccc3F)nnc2cc1C(C)(C)C`, the Potency entry was “inactive”.
As to `Cc1ccccc1CN1CCn2c1nc1c(c2=O)CN(Cc2ccccc2)CC1`, the Potency entry was “inactive”.
In the case of `CCCCCCOC(=O)/N=C(\N)c1ccc(NCc2nc3cc(C(=O)N(CCC(=O)OCC)c4ccccn4)ccc3n2C)cc1`, the Potency entry was “inactive”.
With `C[C@@H](NC(=O)c1cc(C(=O)N[C@@H](Cc2ccccc2)[C@H](O)CNC2CC2)cc(N(C)S(C)(=O)=O)c1)c1ccccc1`, the Potency entry is “inactive”.
